# GPT2 inhibitor: Primary qHTS assay for inhibitors of Glutamate pyruvate transaminase 2 (GPT2). Potency, µM (series often up to 57.7 µM), for the others: at the top dose activity change, negative = inhibition, usual class: inhibitors. AID 1671188, 2021. hit rate 0.25% among 100,000. Recombinant GPT2, coupled pyruvate oxidase/HRP Amplex Red fluorescence; further: nearly all actives have a fitted effect of over 60% in size
#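 Recombinant GPT2 (10ng/uL) with 250uM a-KG and 2mM L-alanine, 30 min at room temperature, in HEPES pH 7.5 buffer. Pyruvate detected by pyruvate oxidase/HRP/Amplex Red fluorescence after 30 min in the dark; AOA (50uM) as positive control.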
# hNpr1 antagonist: Natriuretic polypeptide receptor (hNpr1) antagonism - Primary qHTS | Atrial natriuretic peptide receptor 1 (Homo sapiens), P16066 | HEK293 hNpr1 GloSensor cGMP, ANP-stimulated luminescence | Potency, µM (top dose mostly 46.3 µM), inactives show top-dose activity change, negative = inhibition, actives largely listed as inhibitors | hit rate 1.6% among 76,000 | AID 1347048, 2019; calls by dose curve; further: nearly all actives have a fitted effect of over 60% in size
#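 HEK293 cells stably expressing human Npr1 and cGMP GloSensor pGS-40F, loaded 2 h with 2% GloSensor reagent, given compound 30 min at room temperature. Luminescence read before and 20 min after 0.1 nM hNppA.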
# 3T3 cytotox: Cytotoxic Profiling in NIH 3T3 Cell Line of Diverse Libraries Using Quantitative High-Throughput Screening | NIH 3T3 viability, CellTiter-Glo ATP luminescence, 48-72 h | Potency, µM (doses to about 96.7 µM), for the others: top-dose activity change, negative = cytotoxicity, most hits filed as inhibitors | hit rate 4.3% among 94,000; further: nearly all actives have a fitted effect of over 55% in size
#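 Cytotoxicity is measured as loss of cellular ATP: NIH 3T3 cells (400/well) are exposed to compound for 48 or 72 hr at 37 °C, then CellTiter-Glo luminescence is imaged after 10 min at room temperature.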
# HEK cytotox: Cytotoxic Profiling in HEK 293 Cell Line of Diverse Libraries Using Quantitative High-Throughput Screening | Potency, µM (series often up to 115 µM), without a hit: at the highest dose activity change, negative = cytotoxicity, most hits filed as inhibitors | hit rate 6.6% among 94,000 | HEK 293 viability, ATP luminescence (CellTiter-Glo), 48-72 h; further: nearly all actives have a fitted effect of over 60% in size
#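 HEK 293 seeded at 250 cells/well receive compound via pintool. After 48 or 72 hr at 37 degree Celsius, 5% CO2 and 95% humidity, CellTiter-Glo is dispensed and luminescence read following 10 min at room temperature.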
# FLuc inh: Firefly luciferase inhibition profiling of diverse chemical library using quantitative high-throughput screening | Luciferin 4-monooxygenase (Photinus pyralis), P08659 | purified P. pyralis luciferase, luminescence, biochemical | Potency, µM (doses to about 115 µM), hits mostly inhibitors | hit rate 2.5% among 76,000; further: nearly all actives have a fitted effect of over 65% in size
# Target sequence (P08659 whole entry, looked up): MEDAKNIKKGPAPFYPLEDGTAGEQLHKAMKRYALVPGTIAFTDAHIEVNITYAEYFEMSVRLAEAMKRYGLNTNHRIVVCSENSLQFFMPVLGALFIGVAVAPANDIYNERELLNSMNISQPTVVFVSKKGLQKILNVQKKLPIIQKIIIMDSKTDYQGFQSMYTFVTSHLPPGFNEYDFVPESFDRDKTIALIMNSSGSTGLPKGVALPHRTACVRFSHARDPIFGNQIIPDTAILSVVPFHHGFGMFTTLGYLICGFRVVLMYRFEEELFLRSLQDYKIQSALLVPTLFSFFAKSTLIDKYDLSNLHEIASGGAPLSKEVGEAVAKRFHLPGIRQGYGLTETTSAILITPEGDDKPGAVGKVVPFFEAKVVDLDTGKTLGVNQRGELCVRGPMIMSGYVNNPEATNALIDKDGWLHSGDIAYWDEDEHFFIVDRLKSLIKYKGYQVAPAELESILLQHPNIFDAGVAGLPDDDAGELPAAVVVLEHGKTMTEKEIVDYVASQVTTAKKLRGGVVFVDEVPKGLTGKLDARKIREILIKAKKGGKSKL
#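 Biochemical qHTS: compound (6-point titration) added to 10uM D-luciferin plus 10uM ATP in Tris acetate pH 7.5 buffer with Mg, Tween-20 and BSA, then purified enzyme at 10nM; light output imaged.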
# An asterisk follows results filed as active; i = inactive; ? = inconclusive; . = no result shown; [ ] = dose if it differs, or a comment. Shown are actives, neighbours in structure and some others; about 10% of the full set was active somewhere. Unless noted, the call rests on the fitted dose curve; in most records, active means well fitted curve in the direction sought with a large enough effect; inconclusive means small, poorly fitted or top-dose-only effect, or another doubt; inactive means no such curve, though single readings can be large; an effect the other way counts as inactive or inconclusive. On the % scale 0 is the no-effect control and ±100 the full control effect; potency means the concentration at half of the fitted maximal effect.
SMILES,GPT2 inhibitor,hNpr1 antagonist,3T3 cytotox,HEK cytotox,FLuc inh
CC(C)(Oc1nn(CCOc2ccccc2)c2ccccc12)C(=O)NCc1cnccn1,-4.4%[88.5 µM],-2.4%[70.6 µM],?,?,i
COc1ccccc1CN(Cc1ccccc1OC)C[C@@H]1C=C(C)[C@H](Cc2nc3c(C)cccc3[nH]2)C[C@H]1C(C)C,-9.1%,?,31.6µM*,15.8µM*,i
O=C(c1ccc(F)cc1)N1CCC[C@H](c2nc(-c3ccc(F)cc3)no2)C1,-15.3%,.,.,.,.
Cc1ccc(C)c(S(=O)(=O)N2CCCC(Cn3c(C4CC4)nc4cccnc43)C2)c1 (stereo not drawn),2.5%,-13.5%,?,39.8µM*,i
CCOc1cc(C(=O)Nc2ccc(Cl)c(-c3nc4ccccc4[nH]3)c2)cc(OCC)c1OCC,1.7%,.,.,.,.
O=C(NCc1ccc(Cl)cc1)c1c[nH]c2cccnc12,-1.3%[88.5 µM],.,15.8µM*,35.5µM*,.
O=C(c1cccc(Cl)c1)N1CCN(c2nc3ncccc3o2)CC1,?,-8.4%,-31.9%,-11.8%,i
CNC(=O)CCn1ncc2cc(OCc3ccccc3-c3c(Cl)cccc3OC)ccc21,0.8%,1.2%,?,?,i
CNC(=O)CCn1ncc2cc(OCc3ccccc3-c3ccccc3COC)ccc21,-0.4%[88.5 µM],-7.5%[70.6 µM],?,89.1µM*,i
O=C(Cc1ccc(F)cc1)N1CCC2(CC1)CCN(CCc1ccccc1)c1ccccc1O2,i,21.0%,?,44.7µM*,i
O=C(c1ccc2nc(-c3ccncc3)oc2c1)N1CCCCC1,i,.,?,?,.
O=C(NCc1ccccc1)c1cnc2n1CCN(Cc1cccs1)CC2,-1.2%[88.5 µM],3.3%[70.6 µM],31.6µM*,?,i
COC(=O)NC1CCCN(Cc2cccc(-c3ccc(C)c(Cl)c3)c2)C1 (stereo not drawn),i,.,?,44.7µM*,.
O=C(C1CCN([S+](=O)([O-])c2cccs2)CC1)N1CCC(N2CCCC2=O)CC1,i,.,-16.7%,4.3%,.
COc1ccc(-c2cc(N3CCCC(NC(=O)c4cccc(C)c4)C3)n[nH]2)cc1 (stereo not drawn),?,-15.8%,?,44.7µM*,10µM*
Cc1cc(-c2ccnc(-c3nnc(C)n3CCc3ccccc3)c2)ccn1,-26.3%[88.5 µM],-11.4%[70.6 µM],79.4µM*,?,i
CNC(=O)CCn1ncc2cc(OCc3ccccc3-c3ccccc3OC)ccc21,-27.6%[88.5 µM],-14.6%[70.6 µM],89.1µM*,?,39.8µM*
CCCn1cc(-c2ccncc2)cc1C(=O)N1CCN(c2ccccc2OC)CC1,-6.0%,-17.1%,-5.5%,-12.3%,i
CCN(Cc1cccnc1)C(=O)c1cc(-c2cnn(CC)c2)nc2cc(C)ccc12,i,-3.6%,6.31µM*,-18.7%,?
CN1Cc2ccc(NCc3ccccc3)nc2C(C)(C(=O)Nc2ccccc2)C1 (stereo not drawn),-2.0%[88.5 µM],-28.4%[70.6 µM],44.7µM*,63.1µM*,i
O=C(c1ccn[nH]1)N1CCCCC1c1nc(CCOCC2CCCC2)no1 (stereo not drawn),i,35.5µM*,?,?,i
CN(C)CCN1CC[C@H]2CN(S(=O)(=O)c3ccccc3)CC[C@H]2CC1=O,2.9%[88.5 µM],6.2%[70.6 µM],?,?,i
CN(Cc1ccccc1)C(=O)[C@@H]1Cc2nc[nH]c2CN1C(=O)CC(C)(C)CC(=O)O,-6.0%[88.5 µM],6.1%[70.6 µM],2.6%[138 µM],0.7%[172 µM],i
O=C(c1cc2ccccc2[nH]1)N1CCC2(C1)NC(=O)N(Cc1ccc(Cl)cc1)C2=O (stereo not drawn),0.6%,-8.0%,?,35.5µM*,?

# Source: PubChem (National Center for Advancing Translational Sciences (NCATS))
